Results: the supplement of paper PMC10037445
The full ranking holds about 2,900 compounds; the median of “NF-kB SEAP reporter activity, fold change vs agonist alone” is about 0.99, and the highest 2% start at about 2.6. Only a selection was taken, and the highest values are over-represented in it overall.

What was measured:
[1] = tested on: RAW-Dual; experiment: NF-kB SEAP reporter activity, fold change vs agonist alone; higher = enhanced NF-kB activity
Method in brief: (§1)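 RAW-Dual macrophages were seeded in DMEM at 50,000 cells/well in 384-well plates, given 50 nL of library stock by pin tool, and given a PRR agonist 1 h later. Plates were held at 37 °C, 5% CO2 for 20 hours, after which supernatant was read for IRF by QuantiLuc luminescence and for NF-κB by QuantiBlue absorbance at 620 nm. Reporter activity is expressed as fold change over wells that received agonist alone. A well was called cytotoxic when IncuCyte confluency fell below 70% of agonist controls in both mask sets.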

[2] = tested on: RAW-Dual; experiment: NF-kB SEAP reporter activity, fold change vs agonist alone; cytotoxicity flag (confluency mask): not cytotoxic; higher = enhanced NF-kB activity
Method in brief: as §1

[3] = tested on: RAW-Dual; experiment: NF-kB SEAP reporter activity, fold change vs agonist alone; cytotoxicity flag (confluency mask): cytotoxic (confluency <70% of control); higher = enhanced NF-kB activity
Method in brief: as §1

[4] = library stock concentration (final ~1000-fold dilution): 2 mM, cytotoxicity flag (confluency mask): not cytotoxic, agonist: Imiquimod (TLR7) […]
[5] = library stock concentration (final ~1000-fold dilution): 2 mM, cytotoxicity flag (confluency mask): not cytotoxic, agonist: MPLA (TLR4) […]
[6] = agonist: ODN 1826 (TLR9) 0.5 ug/mL
[7] = agonist: Pam2CSK4 (TLR2/6) 0.1 ug/mL
[8] = agonist: Pam3CSK4 (TLR2/1) 0.1 ug/mL
[9] = library stock concentration (final ~1000-fold dilution): 10 mM, cytotoxicity flag (confluency mask): not cytotoxic, agonist: Imiquimod (TLR7) […]
[10] = library stock concentration (final ~1000-fold dilution): 10 mM, cytotoxicity flag (confluency mask): not cytotoxic, agonist: MPLA (TLR4) […]
[11] = library stock concentration (final ~1000-fold dilution): 10 mM, cytotoxicity flag (confluency mask): cytotoxic (confluency <70% of control), agonist: Imiquimod (TLR7) […]
[12] = library stock concentration (final ~1000-fold dilution): 10 mM, cytotoxicity flag (confluency mask): cytotoxic (confluency <70% of control), agonist: MPLA (TLR4) […]

C/C=C1/C2C=C(C)CC1(N)c1ccc(=O)[nH]c1C2 (stereo not given)
NF-kB SEAP reporter activity [1, 4]: 0.822 | NF-kB SEAP reporter activity [1, 5]: 1.1

C/C=C1/C2C=C(C)CC1(N)c1ccc(=O)[nH]c1C2 (stereo not given) (library stock concentration (final ~1000-fold dilution): 2 mM)
NF-kB SEAP reporter activity ([2]; agonist: LPS (TLR4) 0.1 ug/mL): 1.33 | NF-kB SEAP reporter activity [2, 6]: 1.01 | NF-kB SEAP reporter activity [2, 7]: 1.14 | NF-kB SEAP reporter activity [2, 8]: 1.01

CC1c2cccc(O)c2C(=O)C2=C(O)C3(O)C(=O)C(C(N)=O)=C(O)C(N(C)C)C3C(O)C21.CC1c2cccc(O)c2C(=O)C2=C(O)C3(O)C(=O)C(C(N)=O)=C(O)C(N(C)C)C3C(O)C21.CCO.Cl.Cl.O (stereo not given)
NF-kB SEAP reporter activity [1, 9]: 0.998 | NF-kB SEAP reporter activity [1, 10]: 1.13

CC1c2cccc(O)c2C(=O)C2=C(O)C3(O)C(=O)C(C(N)=O)=C(O)C(N(C)C)C3C(O)C21.CC1c2cccc(O)c2C(=O)C2=C(O)C3(O)C(=O)C(C(N)=O)=C(O)C(N(C)C)C3C(O)C21.CCO.Cl.Cl.O (stereo not given) (library stock concentration (final ~1000-fold dilution): 10 mM)
NF-kB SEAP reporter activity ([2]; agonist: LPS (TLR4) 0.1 ug/mL): 1.6 | NF-kB SEAP reporter activity [2, 6]: 0.969 | NF-kB SEAP reporter activity [2, 7]: 1.26 | NF-kB SEAP reporter activity [2, 8]: 0.938

O=C(O)/C(S)=C/c1c[nH]c2ccc(F)cc12 (library stock concentration (final ~1000-fold dilution): 10 mM)
NF-kB SEAP reporter activity ([2]; agonist: LPS (TLR4) 0.1 ug/mL): 0.886 | NF-kB SEAP reporter activity [2, 6]: 0.864 | NF-kB SEAP reporter activity [2, 7]: 0.988 | NF-kB SEAP reporter activity [2, 8]: 0.934

O=C(O)/C(S)=C/c1c[nH]c2ccc(F)cc12
NF-kB SEAP reporter activity [1, 9]: 0.865 | NF-kB SEAP reporter activity [1, 10]: 1.08

COC(=O)C1=C(C)NC(C)=C(C(=O)OCCN2CCN(C(c3ccccc3)c3ccccc3)CC2)C1c1cccc([N+](=O)[O-])c1.Cl.Cl (stereo not given) (library stock concentration (final ~1000-fold dilution): 10 mM)
NF-kB SEAP reporter activity ([2]; agonist: LPS (TLR4) 0.1 ug/mL): 0.834 | NF-kB SEAP reporter activity [2, 6]: 0.364 | NF-kB SEAP reporter activity [2, 7]: 0.241 | NF-kB SEAP reporter activity [2, 8]: 0.405

COC(=O)C1=C(C)NC(C)=C(C(=O)OCCN2CCN(C(c3ccccc3)c3ccccc3)CC2)C1c1cccc([N+](=O)[O-])c1.Cl.Cl (stereo not given)
NF-kB SEAP reporter activity [1, 9]: 0.58 | NF-kB SEAP reporter activity [1, 10]: 0.873

CN(C)CCOC(c1ccccc1)c1ccccc1.Cl
NF-kB SEAP reporter activity [1, 9]: 1.39 | NF-kB SEAP reporter activity [1, 10]: 0.886

CN(C)CCOC(c1ccccc1)c1ccccc1.Cl (library stock concentration (final ~1000-fold dilution): 10 mM)
NF-kB SEAP reporter activity ([2]; agonist: LPS (TLR4) 0.1 ug/mL): 1.27 | NF-kB SEAP reporter activity [2, 6]: 0.728 | NF-kB SEAP reporter activity [2, 7]: 0.917 | NF-kB SEAP reporter activity [2, 8]: 1.1

Cn1cc(CC(N)C(=O)O)c2ccccc21 (stereo not given)
NF-kB SEAP reporter activity [1, 4]: 0.994 | NF-kB SEAP reporter activity [1, 5]: 1.05

Cl.Cl.Cn1cc(CNCC2CCN(c3ncc(C(=O)NO)cn3)CC2)c2ccccc21 (library stock concentration (final ~1000-fold dilution): 10 mM)
NF-kB SEAP reporter activity ([3]; agonist: LPS (TLR4) 0.1 ug/mL): 7.01 | NF-kB SEAP reporter activity [3, 6]: 1.95 | NF-kB SEAP reporter activity [3, 7]: 1.13 | NF-kB SEAP reporter activity [3, 8]: 1.93

Cl.Cn1cc(C(=O)C2CCc3nc[nH]c3C2)c2ccccc21 (stereo not given) (library stock concentration (final ~1000-fold dilution): 10 mM)
NF-kB SEAP reporter activity ([2]; agonist: LPS (TLR4) 0.1 ug/mL): 1.01 | NF-kB SEAP reporter activity [2, 6]: 0.67 | NF-kB SEAP reporter activity [2, 7]: 0.928 | NF-kB SEAP reporter activity [2, 8]: 0.877

Cl.Cl.Cn1cc(CNCC2CCN(c3ncc(C(=O)NO)cn3)CC2)c2ccccc21
NF-kB SEAP reporter activity [1, 11]: 2.52 | NF-kB SEAP reporter activity [1, 12]: 2.65

Cn1cc(CC(N)C(=O)O)c2ccccc21 (stereo not given) (library stock concentration (final ~1000-fold dilution): 2 mM)
NF-kB SEAP reporter activity ([2]; agonist: LPS (TLR4) 0.1 ug/mL): 1.05 | NF-kB SEAP reporter activity [2, 6]: 1.22 | NF-kB SEAP reporter activity [2, 7]: 1.19 | NF-kB SEAP reporter activity [2, 8]: 1.05

Cl.Cn1cc(C(=O)C2CCc3nc[nH]c3C2)c2ccccc21 (stereo not given)
NF-kB SEAP reporter activity [1, 9]: 0.775 | NF-kB SEAP reporter activity [1, 10]: 0.816

COc1ccc(CCC(=O)N(c2nccc3ccccc23)C2CCCNC2)cc1 (stereo not given) (library stock concentration (final ~1000-fold dilution): 10 mM)
NF-kB SEAP reporter activity ([2]; agonist: LPS (TLR4) 0.1 ug/mL): 1.05 | NF-kB SEAP reporter activity [2, 6]: 0.84 | NF-kB SEAP reporter activity [2, 7]: 1.09 | NF-kB SEAP reporter activity [2, 8]: 1.08

COc1ccc(CCC(=O)N(c2nccc3ccccc23)C2CCCNC2)cc1 (stereo not given)
NF-kB SEAP reporter activity [1, 9]: 1.07 | NF-kB SEAP reporter activity [1, 10]: 1.29

CS(=O)(=O)c1cccc(CC(NC(=O)c2c(Cl)cc3c(c2Cl)CCN(C(=O)c2ccc4ccoc4c2)C3)C(=O)O)c1 (stereo not given) (library stock concentration (final ~1000-fold dilution): 10 mM)
NF-kB SEAP reporter activity ([2]; agonist: LPS (TLR4) 0.1 ug/mL): 0.994 | NF-kB SEAP reporter activity [2, 6]: 1 | NF-kB SEAP reporter activity [2, 7]: 1.03 | NF-kB SEAP reporter activity [2, 8]: 0.941

CS(=O)(=O)c1cccc(CC(NC(=O)c2c(Cl)cc3c(c2Cl)CCN(C(=O)c2ccc4ccoc4c2)C3)C(=O)O)c1 (stereo not given)
NF-kB SEAP reporter activity [1, 9]: 0.947 | NF-kB SEAP reporter activity [1, 10]: 1.04

O=[N+]([O-])c1ccc(S(=O)(=O)N2CCN(c3ccnc4cc(Cl)ccc34)CC2)c([N+](=O)[O-])c1 (library stock concentration (final ~1000-fold dilution): 10 mM)
NF-kB SEAP reporter activity ([3]; agonist: LPS (TLR4) 0.1 ug/mL): 0.384 | NF-kB SEAP reporter activity [3, 6]: 0.333 | NF-kB SEAP reporter activity [3, 7]: 0.229 | NF-kB SEAP reporter activity [3, 8]: 0.196

O=[N+]([O-])c1ccc(S(=O)(=O)N2CCN(c3ccnc4cc(Cl)ccc34)CC2)c([N+](=O)[O-])c1
NF-kB SEAP reporter activity [1, 11]: 0.787 | NF-kB SEAP reporter activity [1, 12]: 0.37

O=C(/C=C/c1cccc(S(=O)(=O)Nc2ccccc2)c1)NO
NF-kB SEAP reporter activity [1, 11]: 2.39 | NF-kB SEAP reporter activity [1, 12]: 2.58

O=C(/C=C/c1cccc(S(=O)(=O)Nc2ccccc2)c1)NO (library stock concentration (final ~1000-fold dilution): 10 mM)
NF-kB SEAP reporter activity ([3]; agonist: LPS (TLR4) 0.1 ug/mL): 5.83 | NF-kB SEAP reporter activity [3, 6]: 2.3 | NF-kB SEAP reporter activity [3, 7]: 0.848 | NF-kB SEAP reporter activity [3, 8]: 1.76

Cn1cc(/C=C/C(=O)c2cccc(F)c2)cc1/C=C/C(=O)NO
NF-kB SEAP reporter activity [1, 9]: 0.803 | NF-kB SEAP reporter activity [1, 10]: 1.06

Cn1cc(/C=C/C(=O)c2cccc(F)c2)cc1/C=C/C(=O)NO (library stock concentration (final ~1000-fold dilution): 10 mM)
NF-kB SEAP reporter activity ([2]; agonist: LPS (TLR4) 0.1 ug/mL): 1.26 | NF-kB SEAP reporter activity [2, 6]: 0.787 | NF-kB SEAP reporter activity [2, 7]: 0.605 | NF-kB SEAP reporter activity [2, 8]: 0.528

COc1cccc(NC(=O)/C=C/c2ccc(Cl)cc2)c1
NF-kB SEAP reporter activity [1, 9]: 1.02 | NF-kB SEAP reporter activity [1, 10]: 1.04

COc1cccc(NC(=O)/C=C/c2ccc(Cl)cc2)c1 (library stock concentration (final ~1000-fold dilution): 10 mM)
NF-kB SEAP reporter activity ([2]; agonist: LPS (TLR4) 0.1 ug/mL): 1.18 | NF-kB SEAP reporter activity [2, 6]: 0.828 | NF-kB SEAP reporter activity [2, 7]: 0.682 | NF-kB SEAP reporter activity [2, 8]: 0.711

CC(=O)Oc1cc2c(s1)CCN(C(C(=O)C1CC1)c1ccccc1F)C2.Cl (stereo not given)
NF-kB SEAP reporter activity [1, 10]: 0.869

CC(=O)Oc1cc2c(s1)CCN(C(C(=O)C1CC1)c1ccccc1F)C2.Cl (stereo not given) (library stock concentration (final ~1000-fold dilution): 10 mM)
NF-kB SEAP reporter activity ([2]; agonist: LPS (TLR4) 0.1 ug/mL): 0.766 | NF-kB SEAP reporter activity [2, 6]: 0.821 | NF-kB SEAP reporter activity [2, 7]: 0.958 | NF-kB SEAP reporter activity [2, 8]: 0.688

C=CC(=O)N1CC/C(=C\c2ccc(F)c([N+](=O)[O-])c2)C(=O)/C(=C/c2ccc(F)c([N+](=O)[O-])c2)C1 (library stock concentration (final ~1000-fold dilution): 10 mM)
NF-kB SEAP reporter activity ([2]; agonist: LPS (TLR4) 0.1 ug/mL): 0.222 | NF-kB SEAP reporter activity [2, 6]: 0.198 | NF-kB SEAP reporter activity [2, 7]: 0.0699 | NF-kB SEAP reporter activity [2, 8]: 0.144

C=CC(=O)N1CC/C(=C\c2ccc(F)c([N+](=O)[O-])c2)C(=O)/C(=C/c2ccc(F)c([N+](=O)[O-])c2)C1
NF-kB SEAP reporter activity [1, 9]: 0.151 | NF-kB SEAP reporter activity [1, 10]: 0.267
